Outcome data for 21 molecules are collected here from PubChem BioAssay AID463095 (Sanford-Burnham Center for Chemical Genomics, 2010).

Molecules are shown by their SMILES. The list shows a part of the results. Active and inactive are the calls of the source.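 Rule for the calls: active = proliferation increase above 40% at any of the four tested concentrations; inactive = the rest.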

This experiment in a line: MIN6 insulinoma cell replication enhancers – MIN6 cells, mouse, confirmation (AID 463095). The conditions noted are these: MIN6 beta-cell proliferation, ATPlite luminescence, 48 h, cells kept in 0.2% serum, scaled between 0.2% and 10% serum; series mostly up to 50 µM. (In ATP-based viability assays light output follows the ATP content of the culture.)
As to `CC(=O)c1cnc(-c2ccccc2)s1`, the result was inactive.

In the case of `COCCNc1nc(-c2ccccc2)nc2c1oc1ccccc12`, the outcome was inactive.

For the molecule `COc1cccc(CNC(=O)C2CCCN(c3ncnc4c3nc3n4CCCCC3)C2)c1` (stereo unspecified), the outcome was inactive.

Regarding `CC(=O)c1ccc(S(=O)(=O)NCc2nnnn2-c2ccccc2)cc1`, the outcome was inactive.

With `CC1(C)C2CC=C(/C=N/NC(=O)C3CC3)C1C2` (stereo unspecified), the result was inactive.

For `COc1ccc(-c2nnn(Cc3nc(N)nc(N4CCCCC4)n3)n2)cc1`, the outcome was inactive.

In the case of `CCOc1ccccc1NC(=O)Nc1cc(OC)ccc1OC`, the outcome was inactive.

Regarding `CCOC(=O)Nc1sc(C(=O)N(C)C)c(C)c1C(=O)OCC`, the outcome was inactive.

As to `Fc1ccc(CNCc2ccc(Br)cc2)cc1`, the result was inactive.

`Cc1ccccc1CNC(=O)CCC(=O)N1Cc2ccccc2Oc2ncccc21`: the result was inactive.

For the molecule `COc1ccc(CCn2c(=N)c(C(=O)NCc3ccco3)cc3c(=O)n4cccc(C)c4nc32)cc1`, the outcome was inactive.

With `CC(=O)OC(C(=O)NC1CCCCC1)c1ccccc1` (stereo unspecified), the outcome was inactive.

With `O=C1c2ccccc2S(=O)(=O)c2cc(N3CCN(c4ccccn4)CC3)ccc21`, the outcome was inactive.

Regarding `COc1ccccc1OCc1ccc(C(=O)N2CCN(C)CC2)o1`, the outcome was inactive.

With `OC1CN=C2Sc3ccccc3N2C1` (stereo unspecified), the result was inactive.

In the case of `CC/C(=N/Nc1ccccc1)c1cnnc(SC)n1`, the result was inactive.

Turning to `COc1cccc(CNC(=O)CCC2CCCN(C(=O)c3ccoc3C)C2)c1` (stereo unspecified), the outcome was inactive.

In the case of `CCn1c(=O)c([N+](=O)[O-])c(NCc2ccc3c(c2)OCO3)c2ccccc21`, the result was inactive.

Turning to `COc1ccccc1N=Cc1c(O)c2ccccc2oc1=O`, the result was inactive.

Regarding `CCn1c(=O)n(CC)c2cc(N3CCCC3)c(NC(=O)c3ccccc3Br)cc21`, the outcome was inactive.

On to `Cn1cc(CN2CCC(C(O)CCc3ccccc3)CC2)c(-c2ccccc2F)n1` (stereo unspecified), for which the result was inactive.
